# According to PubChem BioAssay (Tox21):
# Records with an inconclusive call do not appear. A call without a number means that no potency is given here. Values without a mark were called inactive. The source made the active and inactive calls. Unless noted, calls come from the whole dose curve; as a rule, active = well fitted curve in the direction sought with a large enough effect in the repeat runs; inconclusive = weak or mixed curves; inactive = no such curve, though single readings can be large; an effect the other way counts as inactive or inconclusive.
# What was measured:
# [1] = qHTS assay to identify small molecule antagonists of the glucocorticoid receptor (GR) signaling pathway - cell viability counter screen (AID 720693); note: nearly all actives have a fitted effect of over 55% in size
# [2] = qHTS assay for identifying genotoxic compounds that show differential cytotoxicity against isogenic chicken DT40 cell lines with known DNA damage response pathways - wild type cell line (AID 743012); note: nearly all actives have a fitted effect of over 60% in size; note: potency is the fitted concentration of half-maximal effect
# Summary of the method: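 Cytotoxicity in repair-proficient parental chicken DT40 cells serves as the comparator for Rad54/Ku70- and Rev3-deficient lines. Cells were exposed to compounds for 40 h at 37 C/5% CO2, and ATP-based luminescence (CellTiter-Glo) measured viability.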
# [3] = qHTS assay for identifying genotoxic compounds that show differential cytotoxicity against isogenic chicken DT40 cell lines with known DNA damage response pathways - Rev3 mutant cell line (AID 743014); note: nearly all actives have a fitted effect of over 55% in size; note: potency is the fitted concentration of half-maximal effect
# [4] = qHTS assay for identifying genotoxic compounds that show differential cytotoxicity against isogenic chicken DT40 cell lines with known DNA damage response pathways - Rad54/Ku70 mutant cell line (AID 743015); note: nearly all actives have a fitted effect of over 60% in size; note: potency is the fitted concentration of half-maximal effect
# [5] = qHTS assay to identify small molecule antagonists of the androgen receptor (AR) signaling pathway - cell viability counter screen (AID 743033; note: nearly all actives have a fitted effect of over 45% in size)
# [6] = qHTS assay to identify small molecule antagonists of the androgen receptor (AR) signaling pathway using the MDA cell line - cell viability counter screen (AID 743041; note: nearly all actives have a fitted effect of over 45% in size)
# Summary of the method: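 Cytotoxicity counter screen: MDA-kb2 AR-luc cells, compound + R1881, 16 h, 37C, 0% CO2; CellTiter-Fluor added at 15.5 h, fluorescence read after 30 min.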
# [7] = qHTS assay to identify small molecule antagonists of the thyroid receptor (TR) signaling pathway - cell viability counter screen (AID 743064); note: nearly all actives have a fitted effect of over 50% in size; note: potency is the fitted concentration of half-maximal effect
# Summary of the method: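 GH3.TRE-Luc rat pituitary cells carrying a TRE-luciferase reporter were treated with compound plus 1 nM T3 (final) for 23.5 h at 37 °C. Viability was then read in the same wells by CellTiter-Fluor fluorescence after a further 30 min.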
# [8] = qHTS assay to identify small molecule antagonists of the thyroid receptor (TR) signaling pathway (AID 743065); note: nearly all actives have a fitted effect of over 55% in size; note: potency is the fitted concentration of half-maximal effect
# Summary of the method: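 GH3.TRE-Luc rat pituitary cells (two TREs driving luciferase) were dosed with compound, then stimulated with 1 nM T3 (final) for 23.5 h at 37 C. ONE-Glo luminescence was the read-out, with CellTiter-Fluor fluorescence as the cytotoxicity counter-screen.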
# [9] = test system: thyroid hormone receptor (rat, GH3 cells); assay: qHTS assay to identify small molecule agonists of the thyroid receptor (TR) signaling pathway (AID 743066; calls by dose curve)
# [10] = qHTS assay to identify small molecule antagonists of the estrogen receptor alpha (ER-alpha) signaling pathway - cell viability counter screen (AID 743074; calls by dose curve;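 note: HEK293 cells carrying ER-alpha-UAS-bla reporter stimulated with 17beta-estradiol; nearly all actives have a fitted effect of over 45% in size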)
# [11] = qHTS assay to identify small molecule antagonists of the estrogen receptor alpha (ER-alpha) signaling pathway using the BG1 cell line - cell viability counter screen (AID 743081);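 note: compound given together with 17beta-estradiol as the ER stimulus; series mostly up to about 70 µM; nearly all actives have a fitted effect of over 45% in size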
# [12] = biological target: Estrogen receptor (Homo sapiens) (UniProt P03372); assay: qHTS assay to identify small molecule antagonists of the estrogen receptor alpha (ER-alpha) signaling pathway (AID 743069; active = well fitted curve in the direction sought with a large enough effect in the signal ratio in the repeat runs, not every such curve was filed as active; the % refers to the signal ratio)
# Estrogen receptor (Homo sapiens), sequence (P03372 whole entry, looked up): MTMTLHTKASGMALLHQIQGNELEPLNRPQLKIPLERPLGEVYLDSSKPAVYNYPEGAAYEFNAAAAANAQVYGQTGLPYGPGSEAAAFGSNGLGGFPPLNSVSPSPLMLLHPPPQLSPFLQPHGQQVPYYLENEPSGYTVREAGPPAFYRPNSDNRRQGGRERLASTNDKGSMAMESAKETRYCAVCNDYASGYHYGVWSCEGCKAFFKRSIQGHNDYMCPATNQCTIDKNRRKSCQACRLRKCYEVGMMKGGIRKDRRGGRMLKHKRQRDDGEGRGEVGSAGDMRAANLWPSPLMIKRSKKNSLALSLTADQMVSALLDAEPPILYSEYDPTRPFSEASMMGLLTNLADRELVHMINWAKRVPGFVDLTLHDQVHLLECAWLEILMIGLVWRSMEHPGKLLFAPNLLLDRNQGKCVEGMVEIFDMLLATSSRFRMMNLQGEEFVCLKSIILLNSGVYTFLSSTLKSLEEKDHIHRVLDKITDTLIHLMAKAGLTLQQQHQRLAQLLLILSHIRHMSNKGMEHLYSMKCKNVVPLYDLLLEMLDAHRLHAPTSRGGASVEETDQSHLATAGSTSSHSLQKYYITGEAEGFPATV
# Summary of the method: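 Beta-lactamase FRET fluorescence is read after 2 hr at room temperature with LiveBLAzer B/G substrate. Before that, ER-alpha-bla HEK293 cells sit 4 hr after plating, then receive compound plus 17beta-estradiol and incubate 18 hr at 37C.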
# [13] = biological target: Estrogen receptor (Homo sapiens) (UniProt P03372); assay: qHTS assay to identify small molecule agonists of the estrogen receptor alpha (ER-alpha) signaling pathway (AID 743075; calls by dose curve;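 note: HEK293 GripTite cells with ER-alpha and UAS-driven beta-lactamase reporter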)
# [14] = qHTS assay to identify small molecule antagonists of the estrogen receptor alpha (ER-alpha) signaling pathway using the BG1 cell line (AID 743080; calls by dose curve; note: series mostly up to about 70 µM; nearly all actives have a fitted effect of over 25% in size)
# Summary of the method: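 Antagonist mode: compounds in DMSO were pinned onto BG1-Luc-4E2 cells alongside 17beta-estradiol agonist, incubated 21.5 h, and ERE-driven luciferase measured with ONE-Glo. Cytotoxicity was multiplexed using CellTiter-Fluor fluorescence.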
# [15] = biological target: Aromatase (Homo sapiens) (UniProt P11511); assay: qHTS assay to identify aromatase inhibitors (AID 743083); note: series mostly up to about 70 µM; nearly all actives have a fitted effect of over 55% in size
# Aromatase (Homo sapiens), sequence (P11511 whole entry, looked up): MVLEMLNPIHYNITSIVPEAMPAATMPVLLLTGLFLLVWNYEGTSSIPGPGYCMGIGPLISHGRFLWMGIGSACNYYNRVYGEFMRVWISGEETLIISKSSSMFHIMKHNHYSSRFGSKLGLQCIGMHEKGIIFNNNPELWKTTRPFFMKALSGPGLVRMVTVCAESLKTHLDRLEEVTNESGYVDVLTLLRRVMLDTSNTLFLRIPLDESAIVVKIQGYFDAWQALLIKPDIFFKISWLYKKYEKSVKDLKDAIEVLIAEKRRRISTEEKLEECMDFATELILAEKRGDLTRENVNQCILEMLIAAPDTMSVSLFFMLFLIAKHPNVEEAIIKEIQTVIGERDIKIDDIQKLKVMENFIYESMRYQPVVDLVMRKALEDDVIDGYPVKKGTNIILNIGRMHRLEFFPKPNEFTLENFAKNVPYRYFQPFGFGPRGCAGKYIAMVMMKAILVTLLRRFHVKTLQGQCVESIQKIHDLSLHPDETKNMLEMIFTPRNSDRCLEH
# [16] = biological target: Estrogen receptor (Homo sapiens) (UniProt P03372); assay: qHTS assay to identify small molecule agonists of the estrogen receptor alpha (ER-alpha) signaling pathway using the BG1 cell line (AID 743079); note: nearly all actives have a fitted effect of over 20% in size; note: potency is the fitted concentration of half-maximal effect
Compound,outcome [1],Potency [2],Potency [3],Potency [4],outcome [5],Potency [6],Potency [7],Potency [8],outcome [9],Potency [10],outcome [11],Potency [12],Potency [13],Potency [14],outcome [15],Potency [16]
O=C1NC(=O)C2CC=CCC12 (stereo not given),inactive,inactive,inactive,inactive,inactive,inactive,inactive,inactive,inactive,inactive,inactive,,,,,
CN(C)CCCN(C)CCCN(C)C,inactive,inactive,inactive,inactive,inactive,inactive,inactive,inactive,inactive,inactive,inactive,inactive,inactive,inactive,inactive,
CC/C=C\CCOC(C)OCC (stereo not given),inactive,inactive,inactive,inactive,inactive,inactive,inactive,inactive,inactive,inactive,inactive,inactive,,inactive,inactive,inactive
CCCCCCC#CC(=O)OC,inactive,inactive,inactive,inactive,inactive,inactive,inactive,inactive,inactive,inactive,inactive,,,,inactive,
CC(C)(N)C#N,inactive,inactive,inactive,inactive,inactive,inactive,inactive,inactive,inactive,inactive,inactive,inactive,inactive,,inactive,inactive
CCN(C=O)CC,inactive,inactive,inactive,inactive,inactive,inactive,inactive,inactive,inactive,inactive,inactive,,,,,
CC1=CCC(O)(C(C)C)CC1 (stereo not given),inactive,inactive,inactive,inactive,inactive,inactive,inactive,inactive,inactive,inactive,inactive,inactive,inactive,,inactive,
CCO[Si](OCC)(OCC)c1ccccc1,inactive,inactive,inactive,inactive,inactive,inactive,inactive,inactive,inactive,inactive,inactive,,,,,
CCC(C)(CCCC(C)C)OC(C)=O (stereo not given),inactive,inactive,inactive,inactive,inactive,inactive,inactive,inactive,inactive,inactive,inactive,inactive,inactive,,inactive,inactive
CC(CC=O)CC(C)(C)C (stereo not given),inactive,inactive,inactive,inactive,inactive,inactive,inactive,inactive,inactive,,inactive,inactive,inactive,inactive,inactive,inactive
CN1CCN(c2cc3c(nn2)Oc2ccccc2N3C)CC1,inactive,inactive,inactive,inactive,inactive,inactive,inactive,inactive,inactive,inactive,inactive,,,,inactive,
CC(CO)(CO)[N+](=O)[O-],inactive,inactive,inactive,inactive,inactive,inactive,inactive,inactive,inactive,inactive,inactive,inactive,inactive,inactive,,
CCCCCCCCCCCCSC,inactive,inactive,61100 nM (active),inactive,inactive,inactive,inactive,inactive,inactive,inactive,inactive,,,,inactive,
CC(C#N)(CCC(=O)O)N=NC(C)(C#N)CCC(=O)O (stereo not given),inactive,inactive,inactive,inactive,inactive,inactive,inactive,inactive,,inactive,inactive,,,,inactive,
CCOc1ccc2nc(S(N)(=O)=O)sc2c1,inactive,inactive,inactive,inactive,inactive,inactive,inactive,inactive,inactive,inactive,inactive,inactive,inactive,,inactive,
Nc1ccn([C@@H]2O[C@H](CO)[C@@H](O)[C@@H]2O)c(=O)n1,inactive,61.1 nM (active),43.3 nM (active),43.3 nM (active),inactive,inactive,217 nM (active),77 nM (active),inactive,inactive,inactive,,inactive,inactive,inactive,24300 nM (active)
CC(C)C(=O)OC(=O)C(C)C,inactive,inactive,inactive,inactive,inactive,inactive,inactive,inactive,inactive,inactive,inactive,,,,,
O=CN(CCO)CCO,inactive,inactive,inactive,inactive,inactive,inactive,inactive,inactive,inactive,inactive,inactive,,,,inactive,
[O-][n+]1cccc(CO)c1,inactive,inactive,inactive,inactive,inactive,inactive,inactive,inactive,inactive,inactive,inactive,inactive,inactive,inactive,inactive,
